Assay [1] can be described thus: small molecules captured by biotinylated probe aFSTL3 – biochemical, small-molecule microarray, fluorescence 635/667, stem cell growth factor project, primary screen (AID 1064).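 Further: measures binding of the biotinylated anti-FSTL3 antibody to printed compounds.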 To be noted: higher = more signal.
Assay [2] is described as follows: binders from COS7 lysate, DM2A8 probe, primary screen, torsin A project, cell lysate, small-molecule microarray, fluorescence 635/667 (AID 1065). The note with it: higher = more signal, COS7 lysate expressing mutant human TOR1A.
The nature of assay [3]: small molecules captured by biotinylated probe aFGF2 – biochemical, small-molecule microarray, fluorescence 635/667, stem cell growth factor project, primary screen (AID 1067).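 Further: measures binding of biotinylated aFGF2 protein to printed compounds on slides; z-score merges feature fluorescence and signal-to-noise across triplicate slides.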 The note with it: higher = more signal.
A short description of assay [4]: small molecules captured by biotinylated probe aFGF10 – biochemical, small-molecule microarray, fluorescence 635/667, stem cell growth factor project, primary screen (AID 1071).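 Further: score merges 667 nm spot intensity and signal to noise from triplicate slides.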 The note with it: higher = more signal.
For assay [5], the target named is Neurogenic locus notch homolog protein 2 (Homo sapiens) (UniProt Q04721). Nature of the assay: small molecules binding Notch2 protein – biochemical, small-molecule microarray, 635 nm fluorescence, stem cell growth factors, primary screen (AID 1073). The note with it: higher = more signal.
Assay [6] concerns the target Pro-neuregulin-1, membrane-bound isoform (Homo sapiens) (UniProt Q02297). Nature of the assay: small molecules binding neuregulin-1 protein – biochemical, small-molecule microarray, fluorescence 635/667, psychiatric disease protein project, primary screen (AID 1075).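 Further: score combines 667 nm spot fluorescence with signal to noise.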 The note with it: NRG1 binding, 635 nm fluorescence, higher = more signal.
Assay [7] concerns Neuregulin-1 EGF-like domain. Nature of the assay: small molecules binding NRG1 EGF domain – biochemical, small-molecule microarray, 635 nm fluorescence, primary screen (AID 1081).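 Further: binding of the protein to compounds printed on small-molecule microarray slides.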 To be noted: higher = more signal.
Assay [8] can be described thus: FRG1 expression reporter modulators in myotubes – cell-based, C2C12 myotubes, firefly/Renilla luciferase, luminescence, FRG1 inhibition for FSHD, primary screen (AID 1084). The note with it: FRG1 promoter luciferase, higher = more signal, called active from +8 up or from −8 down.
Assay [9] can be described thus: small molecules captured by biotinylated probe aFST – biochemical, small-molecule microarray, fluorescence 635/667, stem cell growth factor project, primary screen (AID 1086).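 Further: score merges 667 nm fluorescence with signal-to-noise of each printed compound spot.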 To be noted: higher = more signal.
Assay [10] in a line: binders of probe aHhip on microarray, primary screen, stem cell growth factor project, biochemical, small-molecule microarray, fluorescence 635/667 (AID 1087).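 Further: score merges spot fluorescence at 667nm with spot signal to noise ratio.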 To be noted: higher = more signal.
Assay [11] has as its system PRMT1 (protein arginine N-methyltransferase 1). Nature of the assay: small molecules binding arginine methyltransferase PRMT1 – biochemical, small-molecule microarray, 635 nm fluorescence, primary screen (AID 1088).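 Further: binding of Prmt1 protein to compounds spotted on small-molecule microarray slides.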 The note with it: higher = more signal.
Assay [12] can be described thus: growth effects on S. cerevisiae YJM789 – YJM789 clinical isolate, OD600, 24 h, basal, primary screen (AID 1089).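 Further: growth of clinical yeast isolate S. cerevisiae YJM 789 seeded 1000 cells per well; test concentration not given here.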 The note with it: higher = more signal, called active from +8 up or from −8 down.
The nature of assay [13]: S. pombe growth modifiers, basal conditions – strain 972, OD600, 24 h, no modulator, primary screen (AID 1090).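 Further: basal condition with compound alone and no growth modifier present; test concentration not given here.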 To be noted: S. pombe 972 growth, higher = more signal, called active from +8 up or from −8 down.
A short description of assay [14]: budding yeast growth modifiers under rapamycin – strain BY4716, OD600, 96 h, primary screen (AID 1091). Further: test concentration not given here. To be noted: S. cerevisiae BY4716 + rapamycin, higher = more signal, called active from +8 up or from −8 down.
Assay [15] has as its target Torsin-1A-interacting protein 2 (Homo sapiens) (UniProt Q8NFQ8). Nature of the assay: small molecules binding lysate-expressed LULL1 – cell lysate, human LULL1 lysate, 635/667 nm fluorescence, primary screen (AID 1092).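 Further: score merges per-feature 667 nm fluorescence with signal-to-noise.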 The note with it: small-molecule microarray, hLULL1 lysate binding, 635 nm fluorescence; higher = more signal.
A short description of assay [16]: optical density change of DRC41 E. coli – strain DRC41, OD650, 24 h, E. coli filamentation project, primary screen (AID 1093).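 Further: MC1000 strain lacking acrAB efflux and sulA so SOS filamentation is blocked; test concentration not given here.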 The note with it: E. coli DRC41 growth, higher = more signal, called active from +8 up or from −8 down.
Assay [17] in a line: probe aLefty2 binding to arrayed compounds – biochemical, biotinylated probe, 635/667 nm fluorescence, primary screen (AID 1094).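 Further: score merges spot fluorescence near 667 nm with spot signal-to-noise ratio.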 The note with it: small-molecule microarray, higher = more signal.
The test system of assay [18] is Noggin (protein binding on small-molecule microarray). Nature of the assay: small molecules binding Noggin protein – biochemical, 635/667 nm fluorescence, primary screen (AID 1095).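 Further: score merges 667 nm feature fluorescence with signal to noise over triplicate slides.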 The note with it: 635 nm fluorescence, higher = more signal.
For assay [19], the target named is Neurogenic locus notch homolog protein 3 (Homo sapiens) (UniProt Q9UM47). Nature of the assay: small molecules binding NOTCH3 protein – biochemical, 635/667 nm fluorescence, primary screen (AID 1096). The note with it: small-molecule microarray, 635 nm fluorescence, higher = more signal.
Neurogenic locus notch homolog protein 3 (Homo sapiens), sequence (Q9UM47 whole entry, looked up): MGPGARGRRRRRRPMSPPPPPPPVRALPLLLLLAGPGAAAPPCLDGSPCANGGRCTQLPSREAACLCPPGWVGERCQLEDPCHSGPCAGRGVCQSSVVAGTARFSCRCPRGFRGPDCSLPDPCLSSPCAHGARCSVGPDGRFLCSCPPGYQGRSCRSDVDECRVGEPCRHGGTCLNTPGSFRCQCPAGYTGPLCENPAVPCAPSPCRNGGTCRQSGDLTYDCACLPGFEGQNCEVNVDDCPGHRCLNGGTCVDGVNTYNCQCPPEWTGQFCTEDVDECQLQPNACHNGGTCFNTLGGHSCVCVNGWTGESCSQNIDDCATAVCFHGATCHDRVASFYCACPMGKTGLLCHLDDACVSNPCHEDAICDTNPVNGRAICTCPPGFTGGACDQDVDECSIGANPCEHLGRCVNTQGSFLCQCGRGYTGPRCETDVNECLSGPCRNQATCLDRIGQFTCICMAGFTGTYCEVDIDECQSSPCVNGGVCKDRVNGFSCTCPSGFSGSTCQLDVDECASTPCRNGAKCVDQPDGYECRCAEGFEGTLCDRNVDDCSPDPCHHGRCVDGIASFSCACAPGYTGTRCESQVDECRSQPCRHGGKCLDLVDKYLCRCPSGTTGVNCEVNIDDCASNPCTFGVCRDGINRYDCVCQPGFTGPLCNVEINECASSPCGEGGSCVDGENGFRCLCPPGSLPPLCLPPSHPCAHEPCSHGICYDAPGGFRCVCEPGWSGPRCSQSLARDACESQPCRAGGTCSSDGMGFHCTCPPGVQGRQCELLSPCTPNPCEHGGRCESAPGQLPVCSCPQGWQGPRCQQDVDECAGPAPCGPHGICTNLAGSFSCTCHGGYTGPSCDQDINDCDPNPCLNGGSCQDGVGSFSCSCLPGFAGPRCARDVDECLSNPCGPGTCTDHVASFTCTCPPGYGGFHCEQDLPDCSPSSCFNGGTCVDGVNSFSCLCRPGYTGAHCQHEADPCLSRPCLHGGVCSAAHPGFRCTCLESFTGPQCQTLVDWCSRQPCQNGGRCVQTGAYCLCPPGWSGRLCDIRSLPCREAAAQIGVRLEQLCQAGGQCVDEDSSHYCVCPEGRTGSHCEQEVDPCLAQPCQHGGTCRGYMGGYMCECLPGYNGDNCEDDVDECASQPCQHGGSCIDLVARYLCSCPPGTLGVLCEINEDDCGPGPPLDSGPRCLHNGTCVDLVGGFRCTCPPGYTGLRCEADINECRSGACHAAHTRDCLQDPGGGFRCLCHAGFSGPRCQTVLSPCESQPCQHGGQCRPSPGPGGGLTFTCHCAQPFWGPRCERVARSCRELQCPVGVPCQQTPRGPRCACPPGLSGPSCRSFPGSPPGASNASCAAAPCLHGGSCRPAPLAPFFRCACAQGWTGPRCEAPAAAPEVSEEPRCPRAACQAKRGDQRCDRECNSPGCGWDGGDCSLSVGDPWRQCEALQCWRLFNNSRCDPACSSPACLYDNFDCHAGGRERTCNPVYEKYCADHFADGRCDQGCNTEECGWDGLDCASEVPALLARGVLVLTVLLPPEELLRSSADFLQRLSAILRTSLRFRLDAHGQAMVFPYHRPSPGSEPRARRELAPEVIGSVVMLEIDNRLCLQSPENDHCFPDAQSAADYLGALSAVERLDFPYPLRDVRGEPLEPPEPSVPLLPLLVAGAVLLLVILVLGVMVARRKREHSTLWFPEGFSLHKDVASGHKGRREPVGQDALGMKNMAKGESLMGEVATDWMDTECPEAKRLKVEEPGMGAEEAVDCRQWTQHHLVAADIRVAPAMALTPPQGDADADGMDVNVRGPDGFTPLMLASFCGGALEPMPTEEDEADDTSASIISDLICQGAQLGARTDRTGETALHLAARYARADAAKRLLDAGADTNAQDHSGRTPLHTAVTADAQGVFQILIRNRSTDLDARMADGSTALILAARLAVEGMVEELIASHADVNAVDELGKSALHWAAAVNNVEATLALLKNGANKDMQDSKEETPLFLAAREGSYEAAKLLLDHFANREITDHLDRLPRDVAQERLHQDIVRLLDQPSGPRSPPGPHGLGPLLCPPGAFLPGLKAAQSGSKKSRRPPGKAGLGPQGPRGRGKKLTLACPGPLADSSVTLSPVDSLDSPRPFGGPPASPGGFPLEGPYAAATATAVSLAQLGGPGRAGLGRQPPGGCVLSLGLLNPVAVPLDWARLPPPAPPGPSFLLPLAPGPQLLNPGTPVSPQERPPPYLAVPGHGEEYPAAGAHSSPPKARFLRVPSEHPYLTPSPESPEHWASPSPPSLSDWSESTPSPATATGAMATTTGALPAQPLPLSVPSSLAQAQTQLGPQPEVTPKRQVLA
Assay [20] is described as follows: probe aEGFR binding to arrayed compounds – biochemical, biotinylated probe, 635/667 nm fluorescence, primary screen (AID 1097).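 Further: probe is a biotinylated anti-EGFR antibody binding compounds printed on slides; score combines fluorescence near 667 nm and signal to noise of each spot.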 To be noted: small-molecule microarray, higher = more signal.

Calls of active or inactive are those of the source.

Pro-neuregulin-1, membrane-bound isoform (Homo sapiens), sequence (Q02297 whole entry, looked up, the tested form may be a part, canonical isoform): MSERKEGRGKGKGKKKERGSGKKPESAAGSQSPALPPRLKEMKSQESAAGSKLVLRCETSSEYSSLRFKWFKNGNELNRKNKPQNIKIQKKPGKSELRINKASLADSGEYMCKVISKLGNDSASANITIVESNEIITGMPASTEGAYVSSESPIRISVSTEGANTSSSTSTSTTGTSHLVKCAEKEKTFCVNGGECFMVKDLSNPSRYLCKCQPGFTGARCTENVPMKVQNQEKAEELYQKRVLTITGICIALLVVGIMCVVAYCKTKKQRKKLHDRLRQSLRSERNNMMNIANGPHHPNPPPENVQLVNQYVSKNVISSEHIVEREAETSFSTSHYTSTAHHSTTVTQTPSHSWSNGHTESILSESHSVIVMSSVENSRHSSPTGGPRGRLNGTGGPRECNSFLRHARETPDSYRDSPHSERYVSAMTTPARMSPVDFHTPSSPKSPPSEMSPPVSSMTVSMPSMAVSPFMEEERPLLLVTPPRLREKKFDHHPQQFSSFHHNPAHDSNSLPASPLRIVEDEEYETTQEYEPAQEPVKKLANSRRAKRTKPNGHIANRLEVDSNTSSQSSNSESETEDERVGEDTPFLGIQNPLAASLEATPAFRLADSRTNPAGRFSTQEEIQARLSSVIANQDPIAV
Torsin-1A-interacting protein 2 (Homo sapiens), sequence (Q8NFQ8 whole entry, looked up): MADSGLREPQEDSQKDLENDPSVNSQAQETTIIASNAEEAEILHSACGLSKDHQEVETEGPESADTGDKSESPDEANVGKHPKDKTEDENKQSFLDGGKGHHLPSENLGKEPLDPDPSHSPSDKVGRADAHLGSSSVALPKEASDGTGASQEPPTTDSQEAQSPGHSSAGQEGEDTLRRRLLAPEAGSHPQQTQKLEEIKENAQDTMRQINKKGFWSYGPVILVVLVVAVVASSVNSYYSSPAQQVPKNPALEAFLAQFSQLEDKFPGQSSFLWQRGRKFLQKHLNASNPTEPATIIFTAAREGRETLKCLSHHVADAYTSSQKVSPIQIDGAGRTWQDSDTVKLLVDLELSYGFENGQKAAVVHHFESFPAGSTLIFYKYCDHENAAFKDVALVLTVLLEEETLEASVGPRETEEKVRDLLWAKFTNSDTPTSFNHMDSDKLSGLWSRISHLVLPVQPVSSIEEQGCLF

Consider `[N-]=[N+]=NCc1ccccc1C[C@@]1(C(=O)NCCN2CCOCC2)N=C(c2ccc(OCCCO)cc2)O[C@@H]1c1ccccc1N=[N+]=[N-]`, for which the composite z-score in assay [1] was determined as 0.646; in assay [2] it was 1.99; in assay [3] it was 0.075; in assay [4], 0.879; in [5], 0.777; in [6] it was 0.684. The composite z-score was 1.16 in assay [7]; 0.75 in [9]; -0.0296 in [10]; 1.37 in assay [11]; 3.12 in assay [15]; 0.09 in assay [17]. The values for the composite z-score in assay [18], in [19] and in assay [20] were 0.622, 0.842 and -0.0738, respectively. For the same compound, the z-score is -1.89 (inactive) in [8]; -1.22 (inactive) in assay [12]; -0.269 (inactive) in assay [13]; 1.29 (inactive) in [14]; -0.704 (inactive) in [16].
`COC(=O)[C@@]1(Cc2ccc(OC)cc2)[C@H]2c3cc(C(=O)N(C)C)n(CCc4c[nH]c5ccc(O)cc45)c3C[C@H]2CN1C(=O)c1ccccc1`: the composite z-score is 1.27 in [1]; -0.0234 in [2]; 0.147 in assay [3]; 1.04 in assay [4]; 1.69 in [5]; 1.91 in assay [6]. Also, the composite z-score in assay [7] was determined as 1.25; in assay [9] it was 1.7; in assay [10], 0.177; in assay [11], 0.56; in [15], 3.36; in [17], 0.41. Further, the composite z-score in assay [18] was -0.0794; in assay [19] it was 1.02; in [20] it was 0.102. The z-score was 1.5 (inactive) in [8]; 1.94 (inactive) in [12]; 0.466 (inactive) in assay [13]; 3.51 (inactive) in assay [14]; -0.765 (inactive) in [16].
Take `CCCCN1CC=CC23O[C@@H]4/C=C\CCC(C)OC(=O)C4[C@H]2C(=O)N(CCCCCCO)[C@@H]3C1=O` (stereo not given in full): the composite z-score in assay [1] was 0.666; in [2], 0.345; in assay [3], -0.0712; in assay [4], 0.867; in [5] it was -0.625; in assay [6], 0.272. Further, the composite z-score is 1.59 in assay [7]; -0.213 in assay [9]; -0.119 in assay [10]; -0.969 in [11]; 1.4 in assay [15]; -0.212 in assay [17]. Further, the composite z-score in assay [18] is -0.806; in [19], -0.407; in [20], -0.313. Besides, the z-score in assay [8] was 0.189 (inactive); in assay [12] it was -0.287 (inactive); in [13], -0.737 (inactive); in assay [14], 0.045 (inactive); in assay [16], 0.272 (inactive).
Take `O=C(CS)NCCCCCCNC(=O)[C@@H]1C[C@@H]2C(=O)N3CCC[C@H]3C(=O)N2[C@@H]1c1cccc(OCCO)c1`: the composite z-score in assay [1] came out at 0.145; in assay [2], 0.804; in assay [3], 0.109; in [4] it was 0.256; in [5], 0.407; in assay [6], 1.28. The composite z-score in assay [7] was 0.911; in assay [9], -0.022; in assay [10] it was -0.0645; in [11] it was 1.35; in assay [15], 2.35; in assay [17], 0.177. In addition, the composite z-score in assay [18] was 0.488; in assay [19], 1; in [20], 0.0195. Besides, the z-score in [8] is 1.05 (inactive); in assay [12], -1.69 (inactive); in [13], 0.335 (inactive); in assay [14], -0.365 (inactive); in assay [16], 1.2 (inactive).
On to `COc1cc2c(cc1OC)CN(C(=O)[C@@H]1[C@H]3C(=O)O[C@H](c4ccccc4)[C@H](c4ccccc4)N3[C@H](c3ccccc3OCCO)[C@@]13C(=O)Nc1ccc(C#CC4(O)CCCCCC4)cc13)CC2`, for which the composite z-score in assay [1] was -0.0079; in [2] it was 0.955; in assay [3], -0.0573; in [4], 0.201; in [5], 0.463; in assay [6] it was 0.935. Also, the composite z-score in assay [7] is 1.2; in [9], -0.0613; in assay [10], -0.123; in [11] it was 1.54; in assay [15], 2.09; in assay [17], 0. Further, the figures for the composite z-score in assay [18], in [19] and in assay [20] were 0.56, 0.896 and -0.0357, respectively. Also, the z-score in assay [8] is -0.066 (inactive); in assay [12], 2.74 (inactive); in assay [13] it was 0.563 (inactive); in [14], 5.14 (inactive); in assay [16], 2.26 (inactive).
